TexasRed fluor: counter-screen for TRb-SRC2 inhibitors: fluorescence interference; TRb/SRC2 Texas Red total fluorescence interference; Potency, µM (doses to about 106 µM), for the others: top-dose fluorescence change, negative = quenching; 280,000 compounds, 0.29% hits; AID 1479; active = well fitted curve in either direction with a large enough effect; inconclusive = small, poorly fitted or top-dose-only effect; also: potency is read from the fitted curve at half-maximal effect; % is scaled to controls: 0 for no effect and ±100 for the full control effect
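Human TRb ligand-binding domain at 0.6 uM with 20 nM Texas Red SRC2 peptide in Tris buffer containing 1 uM T3 and 5% DMSO, incubated with compound 5 h at ambient temperature. Total fluorescence (555/632 nm) calculated as parallel + 2 × perpendicular.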
VDR inhibitor: inhibitors of human vitamin D receptor. P11473. VDR-SRC2-3 peptide fluorescence polarization, 2 h. Potency, µM, inactives show max response, negative = inhibition, most hits filed as inhibitors. 400,000 compounds, 0.93% hits; also: potency is read from the fitted curve at half-maximal effect; % is scaled to controls: 0 for no effect and ±100 for the full control effect
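After 23 nl compound addition and a short centrifugation, plates sat for 2 hours at ambient temperature; polarization of fluorescence then indicated loss of VDR binding to peptide SRC2-3.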
GCN5L2 inh-1: inhibitors of human GCN5L2 histone acetyltransferase; GCN5L2 HAT assay, ThioGlo1 CoA-SH fluorescence; Q92830; 390,000 compounds, 0.21% hits; Potency, µM (titrated, usually from 58.9 µM), inactives show top-dose activity change, negative = inhibition, most hits filed as inhibitors; also: potency is read from the fitted curve at half-maximal effect; % is scaled to controls: 0 for no effect and ±100 for the full control effect
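qHTS, 1536-well. 20nM enzyme, pH 7.5 HEPES/EDTA/Tween-20 buffer; 15 min compound preinc., RT. Start: 75uM H3(1-25), 70uM AcCoA, 50uM ThioGlo1. Read Ex340/Em540 at t=0 (autofluorescence flag) and t=20 min.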
TRb SRC2 PPI: TRbeta-SRC2 interaction inhibition. Potency, µM (titrated, usually from 106 µM), inactives show top-dose activity change, negative = inhibition, usual class: inhibitors. TRbeta-SRC2 peptide binding, fluorescence polarization; receptor liganded with 1 µM T3. 280,000 compounds, 0.065% hits. P10828. AID 1469;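 also: potency is read from the fitted curve at half-maximal effect; plate controls were bound peptide for no effect and peptide without receptor for full effect; nearly all actives have a fitted effect of over 50% in size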
Target sequence (P10828 whole entry, looked up): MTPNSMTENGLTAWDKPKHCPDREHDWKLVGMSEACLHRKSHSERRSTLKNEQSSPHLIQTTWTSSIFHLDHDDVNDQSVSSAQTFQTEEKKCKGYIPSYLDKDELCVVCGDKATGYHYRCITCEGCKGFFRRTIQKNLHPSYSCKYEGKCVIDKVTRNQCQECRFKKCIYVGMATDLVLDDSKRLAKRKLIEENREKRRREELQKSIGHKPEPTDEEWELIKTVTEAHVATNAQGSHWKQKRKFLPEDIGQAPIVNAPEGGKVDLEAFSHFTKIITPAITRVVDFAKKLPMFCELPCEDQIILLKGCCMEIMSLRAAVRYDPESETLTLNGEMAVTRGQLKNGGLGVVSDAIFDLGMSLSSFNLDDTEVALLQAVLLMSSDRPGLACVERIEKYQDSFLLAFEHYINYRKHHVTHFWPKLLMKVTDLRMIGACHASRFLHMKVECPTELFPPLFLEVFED
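Quantitative HTS by FP: 0.6 uM TRb LBD, 20 nM labeled SRC2 20-mer, 1 uM T3, 5% DMSO; 5 hr ambient incubation; % activity per concentration and potencies from concentration series.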
GoLoco inh red: inhibitors of human Gai1-RGS12 GoLoco interaction (red fluorophore). AID 880. Potency, µM (highest dose often 61.6 µM), for the others: top-dose activity, negative = inhibition, usual class: inhibitors. Gai1:RGS12 GoLoco peptide FP, rhodamine, 10 min. P63096. 230,000 compounds, 0.44% hits; active = well fitted inhibition curve with a large enough effect, not every such curve was filed as active; inactive = no such curve, though single readings can be large or run the other way; also: potency is read from the fitted curve at half-maximal effect; % is scaled to controls: 0 for no effect and ±100 for the full control effect; nearly all actives have a fitted effect of over 30% in size
GCN5L2 inh-2: confirmation of human GCN5L2 histone acetyltransferase inhibitors; Potency, µM, actives largely listed as inhibitors; GCN5L2 HAT, ThioGlo1 CoA fluorescence, 20 min; shares compounds with GCN5L2 inh-1; 140 compounds, 70% hits; AID 588347
USP1 UbRho: validation of human USP1/UAF1 inhibitors; shares compounds with VDR inhibitor; Ub-Rhodamine cleavage, fluorescence kinetic read; Potency, µM (top dose mostly 56.8 µM), without a hit: top-dose activity change, negative = inhibition, actives largely listed as inhibitors; 50 compounds, 50% hits
VDR confirm: confirmation of human vitamin D receptor inhibitors; 840 compounds, 89% hits; Potency, µM, hits mostly inhibitors; shares compounds with VDR inhibitor; AID 602199; VDR-coactivator inhibition assay, qHTS confirmation; also: potency is read from the fitted curve at half-maximal effect
VDR FP fluor: VDR (human) coactivator binding inhibition, fluorescein polarization; shares compounds with VDR inhibitor; VDR-coactivator binding, fluorescein fluorescence polarization; 840 compounds, 48% hits; Potency, µM (highest dose often 57.1 µM), without a hit: at the highest dose activity change, negative = inhibition, most hits filed as inhibitors; AID 602200; also: potency is read from the fitted curve at half-maximal effect
VDR bla: VDR (human) inhibition, cell-based beta-lactamase validation; AID 602202; Potency, µM (titrated, usually from 46.1 µM), for the others: at the highest dose activity change, negative = inhibition, hits mostly inhibitors; VDR beta-lactamase reporter cells, FRET ratio; cells co-treated with VDR agonist LG190178; shares compounds with VDR inhibitor; 840 compounds, 23% hits; also: potency is read from the fitted curve at half-maximal effect; % is scaled to controls: 0 for no effect and ±100 for the full control effect
VDR cytotox: cell toxicity, VDR inhibitor hit counter-screen; shares compounds with VDR inhibitor; Potency, µM (series often up to 48.3 µM), for the others: at the highest dose activity change, negative = cytotoxicity, hits mostly cytotoxic; 840 compounds, 18% hits; AID 602204; cytotoxicity counter-screen, cell viability, qHTS;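 also: potency is read from the fitted curve at half-maximal effect; plate controls were DMSO for no effect and high-concentration cycloheximide for full effect; nearly all actives have a fitted effect of over 75% in size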
* = called active by the depositor; u = inconclusive; x = no result given; [ ] = remark or other dose. The list is not random: actives were taken first. Their share in the collection is about 1.2%. Unless noted, calls follow the shape of the dose curve; as a rule, active = well fitted curve in the direction sought with a large enough effect; inconclusive = small, poorly fitted or top-dose-only effect, or another doubt; inactive = no such curve, though single readings can be large; an effect the other way counts as inactive or inconclusive.

SMILES	TexasRed fluor	VDR inhibitor	GCN5L2 inh-1	TRb SRC2 PPI	GoLoco inh red	VDR confirm	VDR FP fluor	VDR bla	VDR cytotox	others
C/C(=C\c1ccc(N(C)C)cc1)[N+](=O)[O-]	-6.5%	20µM*	3.1%	3.2%	0.0%	6.7*	u	-134.3%	u
CN1CCC(O)(c2cccs2)C(C(=O)c2cccs2)C1 (stereo not given)	x	u	-7.4%	x	x	20*	25.1µM*	u	u
NS(=O)(=O)C[C-]1C=C[CH]([Sb-]([Cl])([Cl])([Cl])([Cl])[Cl])C=C1.c1ccncc1 (stereo not given)	x	x	x	x	1.0%[14.2 µM]	x	x	x	x
O=c1oc(Cl)c(Cl)c2ccccc12	0.5%	25.1µM*	5.4%	7.8%	8.0%	5.01*	u	u	16.8µM*	USP1 UbRho=7.44µM*
CN(C)CCCNc1c2c(nc3ccc(Cl)cc13)CCCC2	x	x	x	x	-5.1%[14.2 µM]	x	x	x	x
O=C(O)CCC(=O)NCCC1=c2ccccc2=N/C1=C\c1c(O)n(Cc2ccc(F)cc2)c(=S)[nH]c1=O	0.2%	20µM*	17.8µM*	8.8%	20.7%	5.97*	u	8.3%	21.7%	GCN5L2 inh-2=5.13*
O=C1NC(=S)NC(=O)C1=Cc1ccc(OCC(=O)N2CCCC2)cc1	x	44.7µM*	-4.7%	x	x	13.4*	14.1µM*	20.8%	12.5%
O=c1oc2ccccc2c(O)c1C(CC(O)c1ccc(-c2ccc(Br)cc2)cc1)c1ccccc1 (stereo not given)	-23.5%[201 µM]	x	x	u	x	x	x	x	x
CN(C)c1ccc(/C=C/[N+](=O)[O-])cc1	-0.9%	u	-3.3%	2.0%	63.6%	u	86.1%	-0.2%	5.2%
O=C(O)C[C@H]1NCc2cc3ccccc3nc21	x	x	x	x	2.7%[14.2 µM]	x	x	x	x
CCOC(=O)c1c(NS(=O)(=O)c2ccccc2)n(CCCOC)c2nc3ccccc3nc12	2.2%	u	22.4µM*	u	11.2%	2.51*	2.24µM*	-8.2%	24.0%
CCN(CC)c1ccc(NC(=O)c2cccc(C)c2)cc1S(=O)(=O)Nc1ccccc1OC	4.9%	50.1µM*	-13.0%	-6.7%	-4.7%	u	u	8.0%	-3.1%
O=C(O)CSCC(=O)N(Cc1ccccc1)c1nc(-c2ccccc2)c(-c2ccccc2)s1	x	u	11.2µM*	x	x	x	x	x	x	GCN5L2 inh-2=22.9*
C[n+]1c(/C=C\c2ccc(O)c3ncccc23)[se]c2ccccc21	x	x	x	x	123.3%[14.2 µM]	x	x	x	x
Cc1c([C@@H](C)C2NC[C@H](C)C[C@@H]2O)ccc2c1C[C@@H]1[C@H]2CC=C2C[C@@H](O)CC[C@@]21C (stereo not given in full)	x	x	x	x	4.2%[14.2 µM]	x	x	x	x
CC(C)Oc1cccc(NC(=O)c2ccccc2C(F)(F)F)c1	0.7%[201 µM]	x	x	2.8%[201 µM]	x	x	x	x	x
CN(C)c1ccc(C(=O)c2ccc(N(C)C)cc2)cc1	-6.6%[201 µM]	-12.5%	-4.9%	3.0%[201 µM]	-3.4%	x	x	x	x
